From the supplement of paper PMC5940239

Columns and labels:
[1] = system: Madurella mycetomatis MM55; conditions: 7 days
[2] = system: Madurella mycetomatis MM55; assay: IC90; higher = less potent; conditions: 7 days
[3] = system: Madurella mycetomatis MM55; assay: percent growth relative to solvent control; higher = less inhibition, active = 20 or less; conditions: 100 µM; 7 days

Row | Compound | IC50 [1] [µM] | IC90 [2] [µM] | percent growth [3]
1 | CCCc1ccc(S(=O)(=O)Nc2ccc(CN3CCN(CC4CC4)CC3)cc2)cc1 | 63.1 | 91.8 | -0.983% (active)
2 | COc1ccc(C2=NN(C3CCCCCC3)C(=O)C2(C)C)cc1OCCCCOc1ccc(-c2nn[nH]n2)cc1 | 50.9 | 90.9 | 0.849% (active)
3 | O=C(NCCc1ccccc1)c1cc(-c2cccnc2)cnc1NCC1CC1 |  | 92.4 | 1.69% (active)
4 | Cn1c(=O)c2c(S(C)(=O)=O)snc2n(C)c1=O | 60 | 91.5 | -0.615% (active)
5 | COc1ccc(-c2cnc3cnc(-c4cccc(OC(C)C)c4)cn23)cc1 | 43.6 | 95 | 6.18% (active)
6 | COc1cc2ncnc(NC3CCN(Cc4ccccc4)CC3)c2cc1OC | 66.6 | 92.3 | -1.64% (active)
7 | C[C@@H]1[C@H](O)[C@@H](C)/C=C/C=C/C=C/C=C/C=C/C=C/C=C/[C@H](O[C@@H]2O[C@H](C)[C@@H](O)[C@H](N)[C@@H]2O)C[C@@H]2O[C@](O)(C[C@@H](O)C[C@@H](O)[C@H](O)CC[C@@H](O)C[C@@H](O)CC(=O)O[C@H]1C)C[C@H](O)[C@H]2C(=O)O | 9.7 | 20.1 | 7.03% (active)
8 | O=C(NC1CCN(c2ccnc3ccccc23)C1)c1cccc(C(F)(F)F)c1 (stereo unspecified) | 61.6 | 94.8 | 3.94% (active)
9 | c1ccc(Oc2ccc(-c3cc(N4CCNCC4)[nH]n3)cc2)cc1 | 35.1 | 81.3 | 0.718% (active)
10 | COc1cncc(-c2cncc(N3CCN(c4ccncc4)CC3)n2)c1 | 28.2 | 52.1 | -0.286% (active)
11 | CCOc1ccc(-c2nc(CNCCc3ccc(F)cc3)cs2)cc1 | 10.4 | 19.6 | 3.57% (active)
12 | COc1ccc(-c2onc(C(F)(F)F)c2-c2ccc(Cl)cc2)c(O)c1 | 8.8 | 16.8 | 3.39% (active)
13 | CN1CCCN(C(c2ccccc2)c2ccc(Cl)cc2)CC1 (stereo unspecified) | 10.2 | 18.6 | 2.74% (active)
14 | c1ccc(C[C@@H]2CN(c3nccc(Oc4ccc(-n5ccnc5)cc4)n3)CCN2)cc1 | 58.9 | 91.2 | -0.802% (active)
15 | COc1ccc(-c2cc(NC(=O)c3ccc(F)cc3Cl)ccc2OC)cc1 | 31.4 | 53 | 19.5% (active)
16 | Cc1ccc2nc(C)c(-c3ccn(Cc4ccccc4)n3)n2c1 | 39.8 | 90.8 | 2.95% (active)
17 | Cc1cnc(N2CCN[C@@H](Cc3ccccc3)C2)nc1Oc1ccc(-n2ccnc2)cc1 | 10.7 | 20.8 | 3.67% (active)
18 | Cc1ccc2c(c1C)NC(=O)C21NN=C(c2ccccc2)S1 (stereo unspecified) | 37.9 | 61.2 | 4.4% (active)
19 | Nc1nccc2ccc(-c3ccc4nccn4c3)cc12 | 53.9 | 89.2 | -2.88% (active)
20 | CN1CCCC1CCO[C@](C)(c1ccccc1)c1ccc(Cl)cc1 (stereo partly specified) | 9.85 | 18.3 | -0.386% (active)
21 | NCCN(C(=O)c1ccc(Cl)cc1Cl)c1ccc(OCc2ccc(Cl)cc2)cc1 | 10.5 | 17.9 | 4.52% (active)
22 | O=C(Nc1cccc(-c2ccc(NCCCN3CCCC3)nc2)c1)c1ccccc1 | 53.1 | 90.9 | -1.11% (active)
23 | Cc1cc(C)nc(-n2nc(C)cc2Nc2ccccc2)n1 | 58.1 | 91.3 | -0.531% (active)
24 | CC(C)NCC(=O)Nc1cccc(C(=O)Nc2cccc(C(F)(F)F)c2)c1 | 62 | 93.7 | 2.17% (active)
25 | O=C(COc1cccc(F)c1)Nc1nc(-c2ccccn2)cs1 | 8.85 | 16.1 | 0.599% (active)

Row | Compound | IC50 [1] [µM] | IC90 [2] [µM] | percent growth [3]
26 | COc1cccc(-n2nnnc2S(=O)(=O)Cc2ccccc2)c1 | 45.7 | 90 | 1.14% (active)
27 | c1cncc(NCc2ccc(-c3cc4ccncc4cc3OC3CCNCC3)s2)c1 | 53.9 | 88.5 | -3.08% (active)
28 | Cc1cccc(Cn2ccc(NC(=O)c3ccc4c(c3)OCO4)n2)c1 | 60.1 | 90.7 | -0.936% (active)
29 | Cc1nc(-c2ccccn2)nc(N2CCC(Cc3ccccc3)C2)c1Cl (stereo unspecified) | 5.1 | 13.7 | 6.94% (active)
30 | COc1ccccc1OCCCCn1c(C2CC2)nc2ccccc21 | 52.1 | 92.7 | 2.84% (active)
31 | CC(c1cc(Cl)cc(Cl)c1)N(C)c1ncc2c(N)nc(N)nc2n1 (stereo unspecified) | 46.5 | 90.7 | 5.31% (active)
32 | CC(C)n1nc(-c2cc3c(Cl)cccc3[nH]2)c2c(N)ncnc21 | 52.5 | 89 | -3.21% (active)
33 | COc1ccc(CCN2CCC(NCc3cccc(N(C)C)c3)CC2)cc1 | 24.5 | 51.7 | -0.197% (active)
34 | CN1CCC(NCc2cccc(-c3ccc(S(=O)(=O)NCc4ccccc4)cc3)c2)CC1 | 40.8 | 92 | 3.47% (active)
35 | Cc1ccc2[nH]c(C3CCCNC3)c(-c3ccncc3)c2c1 (stereo unspecified) | 52.1 | 89.4 | 0.356% (active)
36 | CC(C)(C)c1ccc(N[C@@H]2CCCC[C@H]2NC(=O)c2ccco2)cc1 | 53 | 89.7 | -1.4% (active)
37 | COc1ccc(-c2cnc3ccc(N4CCCC4)nn23)cc1OC | 64 | 92.7 | 0.205% (active)
38 | O=C(c1ccco1)N(CCCn1ccnc1)c1nc2c(Cl)cccc2s1 | 59.1 | 94 | 3.24% (active)
39 | N=C(N)Nc1ccc(-c2ccc(-c3ccc(NC(=N)N)cc3Cl)o2)c(Cl)c1 | 11.4 | 17.8 | -6.7% (active)
40 | N=C(N)c1ccc(-c2cc(-c3ccccc3)on2)cc1 | 52.1 | 90.2 | -0.237% (active)
41 | O=C(NC1CC1)c1ccc(N2CCOc3ccc(Cl)cc32)s1 | 34.5 | 51.8 | -2.78% (active)
42 | c1csc(-c2cnc3sc(NCC4CCOCC4)nn23)c1 | 62.6 | 95.5 | 4.52% (active)
43 | COc1ccccc1CNC(=O)c1cc(C2CC2)nc2c1cnn2C(C)C | 51.9 | 88.8 | -2.92% (active)
44 | Clc1ccc(Cl)c(CO[C@H]2CCCC[C@@H]2n2ccnc2)c1 | 14.2 | 67.5 | 1.03% (active)
45 | O=C(c1cc2ccccc2o1)N1CCN(Cc2ccc3c(c2)OCO3)CC1 | 45.1 | 87.5 | 3.51% (active)
46 | Cc1cc(C)n(-c2ccc(NC(=O)C3CCN(Cc4cnc(C)s4)CC3)cc2)n1 | 48.8 | 92.5 | 1.64% (active)
47 | CCc1ccc(S(=O)(=O)Nc2cc(CN3CCN(CCC(C)C)CC3)ccc2C)cc1 | 59.9 | 91.5 | -0.809% (active)
48 | Cc1cccc(-c2nc(Nc3ccncn3)c3sccc3n2)n1 | 35.2 | 88.1 | 1.77% (active)
49 | CN(C)c1cc(NC(=O)Nc2ccccc2)c2ccccc2n1 | 14.2 | 59.1 | 8.07% (active)
50 | CNC(=O)c1nn(C)c2c1C(C)(C)Cc1cnc(Nc3ccc(N4CCN(C)CC4)cc3)nc1-2 | 10.7 | 21.5 | 0.489% (active)

Row | Compound | IC50 [1] [µM] | IC90 [2] [µM] | percent growth [3]
51 | Cc1cc(NCC(C)C)c2n[nH]c(-c3ccccc3)c2n1 | 52.5 | 89.3 | -1.5% (active)
52 | Cc1nc(-c2ccccn2)nc(N(C)CCc2ccccc2)c1Cl | 9.25 | 17.8 | 2.82% (active)
53 | CNc1nnc(Sc2cnn(-c3ccccc3)c(=O)c2Cl)s1 | 54.9 | 90.8 | -0.261% (active)
54 | c1ccc(-c2cc(N3CCCCC3)c3ccccc3n2)nc1 | 60 | 92.4 | 0.766% (active)
55 | COc1cccc(-c2cc3c(Nc4cccnc4)nccc3[nH]2)c1 | 51.8 | 92.5 | 2.45% (active)
56 | CCCCOC(=O)Nc1cc2nc(C3CCCCC3)[nH]c2cc1N1CCCC1 | 11.6 | 18.4 | 7.67% (active)
57 | CN1CCN(c2cc(-c3ccc(F)cc3)nc(-c3ccncc3)n2)CC1 | 37.1 | 91.2 | 2.98% (active)
58 | CC1=NN(c2nc3ccccc3s2)C(=O)C1Cc1cccc2ccccc12 (stereo unspecified) | 62.1 | 93 | 1.31% (active)
59 | O=C([C@@H](c1ccc(Cl)cc1)c1cccnc1)N1CCN(c2ccc(C(F)(F)F)cc2)CC1 | 1.35 | 3.4 | 4.17% (active)
60 | O=C(C1CCN(c2cc(-n3cccc3)ncn2)CC1)N1CCc2ccccc2C1 | 62.1 | 91.5 | 3.17% (active)
61 | CCC(Sc1nc2ccccc2o1)C(=O)Nc1nccs1 (stereo unspecified) | 37.1 | 56.5 | 0.757% (active)
62 | O=C1N(Cc2cc3ccccc3s2)CC2CN(Cc3ccccc3)CCN12 (stereo unspecified) | 57.6 | 91.8 | 0.636% (active)
63 | O=C(c1ccc(NCCO)cc1)C1C[C@H]1c1ccc(Cl)cc1 (stereo partly specified) | 12.2 | 38 | 4.06% (active)
64 | CC1=Nc2ccc(Cl)cc2C(O)(c2ccc(C)cc2)N1CCN1CCCCC1 (stereo unspecified) | 49.3 | 92.3 | 2.85% (active)
65 | COc1ccc(CN2CCOc3ccc(C(C)(O)CN(C)C)cc3C2)cc1C (stereo unspecified) | 60.6 | 93.5 | 2.42% (active)
66 | O=C(Nc1nnc(-c2ccc(Cl)s2)o1)c1ccc(Cl)s1 | 54.3 | 93.7 | 3.26% (active)
67 | Cc1cc(NCCc2ccccc2)nc(NC(=N)Nc2ccc(Cl)cc2)n1 | 10.4 | 18.8 | -1.87% (active)
68 | Brc1cncc(-c2cc(NCCCn3ccnc3)nc(-c3ccccc3)n2)c1 | 55 | 90.8 | -0.251% (active)
69 | O=C(Nc1cccc(Cl)c1)c1cnc(N2CCN(c3ccncc3)CC2)c(Cl)c1 | 9.3 | 19.6 | 6.08% (active)
70 | Cc1nnc(NCc2cccc(Cl)c2)c2ccccc12 | 29.1 | 62.8 | -0.336% (active)
71 | COc1cccc(-n2nnnc2S(C)(=O)=O)c1 | 59.9 | 92.6 | 1.2% (active)
72 | c1ccc2c(c1)CN(CC1CC1)CC1(CCN(Cc3c[nH]c4cnccc34)CC1)O2 | 62.9 | 96 | 5.33% (active)
73 | Cc1ccccc1CN1CCC(O)(c2ccc(Cl)c(C(F)(F)F)c2)CC1 | 35.5 | 56.3 | 1.71% (active)
74 | C[C@H](C(N)=O)N1CCCC[C@H]1c1ccc(OCc2cccc(F)c2)cc1 | 64.2 | 94.4 | 2.85% (active)
